The text below walks through data of ChEMBL document CHEMBL3988442, “University of Dundee, Small-Polar-MMV Screening Library” (2021).

Among all 48,000 compounds or so, about 13,000 (27%) showed an effect of 50% or more. The list shows a part of the results.

This experiment has as its system Wolbachia pipientis. The experiment is described as follows: Anti-Wolbachia Cell-Based Screen. The arrangement: scale not given: in the data most compounds retested in dose-response had high values. Type of experiment: functional. As to conditions: 5 µM.
On to `O=C(O)C(F)(F)F.c1ccc(Cn2cc3c(n2)C(COCC2CC2)OCC3)nc1` (stereo not given), for which the “Percent Effect” value was -17.74%.
Regarding `Cc1nn(C)c2c(=O)n(CC(=O)NC3CCCCC3)ccc12`, the “Percent Effect” value is 138.3%.
Turning to `CCCn1ncc(C(=O)N2CCN(C(=O)c3ccc[nH]3)CC2)c1C`, the “Percent Effect” value is 2.425%.
Next, `CNc1cc(N2CCCC2CNCc2cnc(C)cn2)ncn1` (stereo not given): -4.576%; `COc1ccccc1OC1CCN(C(=O)C2CCCN(C)C2)CC1` (stereo not given): -2.238%.
As to `COCC1c2nnn(CC3CC3)c2CCN1C(=O)c1cnccn1` (stereo not given), the “Percent Effect” value amounted to -15.7%.
Next, `Cc1nc(S(=O)(=O)NCCC(=O)NCc2ccc(C#N)cc2)cn1C`: -22.12%; `Cc1ccnc(NC(=O)c2ccc(Cl)o2)c1`: -0.2777%; `COc1ccc(CC(=O)N2C[C@@H]3COC[C@]3(CN(C)C)C2)cc1.O=C(O)C(F)(F)F`: 1.592%.
Next, `CCS(=O)(=O)N1CCN(C(=O)NC(C)C)CC2(CC(=O)N(C)C2)C1` (stereo not given): -2.042%; `O=C1NCCO[C@H]2CN(C(=O)c3cccs3)CC[C@@H]12`: -55.85%; `COc1ncccc1C(=O)Nc1nc2c(s1)CN(S(=O)(=O)C1CC1)CC2`: -5.987%.
Next, `c1nc(N2CCc3[nH]cnc3C2)c2cc[nH]c2n1`: 98.13%; `COCc1noc(Cn2ccc3ncccc3c2=O)n1`: 1.423%; `Cc1cc(CN2CCN(c3ccc4nncn4n3)CC2)no1`: 96.25%.
Turning to `O=C1N(CCO)CCCC12CCN(Cc1noc(C3CCCC3)n1)C2` (stereo not given), the “Percent Effect” value is on record as -14.7%.
Next, `Cc1cc(N2CCN(C(=O)C(C)n3ccnc3C(C)C)CC2)cc(C)n1` (stereo not given): 8.833%.
Next, `c1cncc(COCC2C[C@@H]3OCCN(Cc4cccnc4)[C@H]3C2)c1` (stereo not given in full): 111.6%.
On to `O=C1N(CCCc2ccccc2)CCCC1(O)CN1CCC(CO)CC1` (stereo not given), for which the “Percent Effect” value was -7.352%.
Next, `CNC(=O)COC1COC2(CCN(c3ncccn3)CC2)C1.O=C(O)C(F)(F)F` (stereo not given): 21.38%; `Cc1cnn(C2CN(Cc3nc(-c4ccccn4)no3)C2)c1`: 99.99%; `Cc1ccc(CN2CCC3(CC(C(=O)NCC4CC4)=NO3)C2)cc1C` (stereo not given): 21.96%.
Next, `CC(=O)N1N=C(c2ccccc2)OC1C(=O)NCCc1ccc(O)cc1` (stereo not given): 114.8%.
In the case of `CNC(=O)c1nc(CN2CCOC(C(F)(F)F)C2)no1` (stereo not given), the “Percent Effect” value is -14.11%.
In the case of `Cn1cc(-c2csc(N3CCN(C(=O)OC(C)(C)C)CC3)n2)cn1`, the “Percent Effect” value came to 8.816%.
Next, `O=C(Nc1cc(CSCCO)ccn1)c1cc2ccccc2[nH]1`: -29.11%; `COCC(O)CNc1cncc(Br)c1` (stereo not given): -2.667%; `COc1ccccc1OC1CN(C(=O)C2CNCC(=O)N2)C1` (stereo not given): 3.442%.
Next, `C1Cc2nc(CCNc3nc(C4CC4)nc4c3CCNCC4)sc2C1`: 0.8801%; `Cc1cc(C)n(CC2CN(CC(=O)N3CCC3)CCO2)n1` (stereo not given): 107.3%; `COc1ccccc1C(=O)NS(=O)(=O)c1cccc(C#N)c1`: 106.4%.
Regarding `Cc1cccc(-c2c[nH]c(C3CCCN3C(=O)C3CCOCC3)n2)c1` (stereo not given), the “Percent Effect” value is listed as 16.55%.
Next, `O=C(CC1CC1)N1CCC(O)(CN2CCN(c3ccccc3)CC2)C1` (stereo not given): 113.7%; `CSc1[nH]c(=O)c(C(=O)N2CCCC2C2CCCC2)cc1C#N` (stereo not given): 90.55%; `CCOC(C(=O)N1CCn2c(nnc2C(C)C)C1)c1ccccc1` (stereo not given): -0.6295%.
Next, `CNc1ncc(CN(C)Cc2cc(O)c3cccc(Cl)c3n2)cn1`: -16.65%; `O=C(Nc1ccc2c(c1)OCO2)N1CCCC1c1ccco1` (stereo not given): -0.7591%.
Turning to `COc1ccc(C(C)N2CCC(C(=O)N(C)C)CC2)cc1Cl` (stereo not given), the “Percent Effect” value is reported as 13.21%.
Next, `COc1cccc2c1OCC(CNc1cc(N)nc(SC)n1)C2` (stereo not given): 103.8%; `CN(C)[C@@H]1CN(Cc2ccoc2)C[C@@H]2CCCO[C@@H]21.O=C(O)C(F)(F)F.O=C(O)C(F)(F)F`: -4.757%; `CCCC(=O)NC1CCCN(Cc2cccs2)C1` (stereo not given): 90.44%.
Next, `Cc1cc(=O)n2ncnc2n1CC(O)c1ccc(F)cc1F` (stereo not given): -38.21%; `Cc1cc(C(=O)NCc2ccccn2)no1`: 0.7911%; `COCCc1noc(CN2CCCC2Cn2cccn2)n1` (stereo not given): 82.73%.
Consider `CC(C)=Cc1c(-c2ccccc2)ncn1CCN(C)S(C)(=O)=O`, for which the “Percent Effect” value was -6.043%.
`N#Cc1cccc(C(=O)N2C[C@H](CO)C[C@H](CN3CCCC3)C2)c1`: the “Percent Effect” value is recorded as -1.985%.
On to `O=C(Cc1c[nH]c(=O)[nH]c1=O)N1CCCCC1CCc1cccc(O)c1` (stereo not given), for which the “Percent Effect” value came out at 2.49%.
Next, `CCC(C(=O)NCc1csc(N2CCOCC2)n1)n1cccn1` (stereo not given): 4.05%; `CCN(CC1CCOC1)S(=O)(=O)Cc1cc(Cl)ccc1OC` (stereo not given): -20.98%; `COCCS(=O)(=O)Nc1cc(Cl)ccn1`: 7.348%.
Next, `CN(Cc1cccnc1)CC1CC12CCN(c1nncs1)CC2.O=C(O)C(F)(F)F.O=C(O)C(F)(F)F.O=C(O)C(F)(F)F` (stereo not given): 10.12%; `O=C(CNc1cccc(CC(F)(F)F)c1)NCc1ccco1`: 5.703%.
Next, `CSCCCN1CCn2nc(CNC(C)=O)cc2C1`: -21.5%; `COC(=O)Cn1nc(-c2ccccc2F)ccc1=O`: 121.8%; `Cc1nnc(NCC2(c3ccccc3)CCOCC2)c(C#N)c1C`: -16.92%.
Consider `CSCC(=O)NC(Cc1ccc(C)cc1)c1ccccn1` (stereo not given), for which the “Percent Effect” value is on record as -0.4247%.
Take `CCC(CC)c1cc(C(=O)N2CCN(CC(N)=O)CC2)on1`: the “Percent Effect” value was determined as 14.59%.
Next, `COCCC(=O)NCCn1nc(C2CCNC2)c2cccnc21.Cl` (stereo not given): 104.9%; `CCn1c(Cn2ccnc2)nnc1C1CCN(Cc2ccc(C)o2)CC1`: -1.566%; `Cc1ccc(C(=O)N2CC(C(N)=O)O[C@H](C)C2)c(C)c1` (stereo not given in full): -8.345%.
Next, `Cc1cccc(N2CCOCC3(C2)CN(c2cncnc2)C(=O)CO3)n1` (stereo not given): 105.8%.
Next, `CC(C)c1nc(CN(C)C(=O)CNC(N)=O)cs1`: -43.04%.
Turning to `CS(=O)(=O)c1ccc(CNC(=O)NCc2cc[nH]n2)cc1`, the “Percent Effect” value was found to be 1.077%.
Next, `Fc1cccc(NCc2ncc[nH]2)c1`: -11.31%; `CN(Cc1cccnc1)[C@@H]1CN(c2ccccn2)[C@@H]2CCCO[C@H]12`: 82.23%; `C1CN(c2nc(C3CC3)ns2)CCO1`: -22.29%.
Next, `CSCC(C)(O)CNc1cccc(F)c1C#N` (stereo not given): -5.996%; `CCS(=O)(=O)CCNC(=O)NCc1ccccc1-n1cccn1`: -14.43%.
Consider `CC(CCNC(=O)N1CCC1)N(C)C(=O)OC(C)(C)C` (stereo not given), for which the “Percent Effect” value is -2.382%.
Next, `CC(C)(O)CCc1cccc(C(=O)NCC2COCCO2)c1` (stereo not given): 5.622%; `CC1CCN(C(=O)[C@H]2CC[C@@H]3[C@@H](CCN3Cc3nccs3)O2)CC1.O=C(O)C(F)(F)F`: 83.2%.
On to `Cc1cccc(C)c1NC(=O)c1cc(S(N)(=O)=O)c(C)o1`, for which the “Percent Effect” value is 102.4%.
Next, `Cc1ccsc1[C@@H]1CCN(C(=O)c2cc3ccccc3[nH]2)C[C@H]1O`: -6.106%.
Next, `CO[C@@H]1CCN(c2ncccn2)[C@H]1Cc1ccccc1`: -5.923%.
Next, `N#Cc1ccc(OCCOc2ccccc2C(=O)N2CCOCC2)cc1`: 2.422%.
For the compound `CCN(CC1CCCO1)C(=O)Nc1cccc(N2CCOCC2)c1` (stereo not given), the “Percent Effect” value is recorded as -20.72%.
Next, `Cc1ncsc1CCN(C)C(=O)CN1CC2(CCNCC2)OC1=O`: -5.863%; `CCc1cnc(N2C[C@@H]3[C@@H](C(=O)N(C)C)CCS(=O)(=O)[C@@H]3C2)nc1`: 108.3%.
Turning to `CCn1c(C)nnc1CN(C)C1CCN(Cc2cnc(C)cn2)C1` (stereo not given), the “Percent Effect” value is reported as -10.08%.
Next, `CN(C)c1cccc(CNC(=O)Nc2cc(C#N)ccc2Cl)n1`: 19.69%.
Next, `c1cnc(NCC2Cn3nnc(-c4ccoc4)c3CO2)nc1` (stereo not given): 9.551%; `COc1cccc2c1OCC(C(=O)N(C)CCCc1cnn(C)c1)C2` (stereo not given): -4.921%.
Regarding `CC(C)(CO)CCCNC(=O)NC1(c2ccccc2F)CC1`, the “Percent Effect” value was 114.3%.
Next, `c1ccc2oc(CCCN3CCOC(Cn4cccn4)C3)nc2c1` (stereo not given): -3.137%.
`CCCC(C)N(C)Cc1nnc(-c2ccco2)o1` (stereo not given): the “Percent Effect” value is recorded as -4.256%.
Consider `CC(C)(C)c1cc(C(=O)NCCn2nc3ccccn3c2=O)[nH]n1`, for which the “Percent Effect” value is listed as 15.5%.
Next, `CC(C)CCc1nc(CNCC2CN(C)CCO2)cs1` (stereo not given): 94.45%; `O=c1cc(-c2ccc(F)cc2)nc2n1CCCCC2`: 114%.
Next, `COc1cc(C)c(CNC(C)c2csc(C)n2)cc1OC` (stereo not given): -9.97%.
Next, `Cc1cnn(C2CN(CC(=O)NCC3(c4ccccc4)CCC3)C2)c1`: -4.16%; `Cc1ccc(C(=O)N2CCC3(CC(N(C)c4ccncn4)C3)C2)cn1` (stereo not given): 100.9%; `CCN(C(=O)CS(=O)(=O)Cc1cc(Cl)c2c(c1)OCCCO2)C1CC1`: 3.578%.
On to `O=C(O)[C@@H]1CN(Cc2ccc(-c3cc[nH]n3)s2)C[C@H]1C1CC1`, for which the “Percent Effect” value is 7.901%.
For the compound `O=C1N(CCCc2ccccc2)CCCC1(O)CNCC1CCCCC1` (stereo not given), the “Percent Effect” value is 25.76%.
On to `O=C(CCc1nc2ccccc2[nH]1)NC1CCOC2(CCOCC2)C1` (stereo not given), for which the “Percent Effect” value was 103.6%.
For the compound `Cc1noc(C)c1CC(=O)Nc1ccn(CC(N)=O)n1`, the “Percent Effect” value was determined as 108.2%.
Next, `Cc1csc(CN2CCC3(CC2)COC(COc2ccccn2)C3)n1` (stereo not given): 106.5%; `CCc1ccc(O)c(C(=O)N2CCN(CC(=O)N3CCCCC3)CC2)c1`: -4.126%.
Next, `COc1ccc(CCNC(=O)C2CCC(Cn3cnnn3)CC2)cc1` (stereo not given): -2.407%; `CS(=O)(=O)N1C[C@@H]2CC[C@H](C1)N(Cc1ccsc1)C2`: -3.691%.
